Growth inhibition data for 10 molecules are collected here from PubChem BioAssay (NCI).

The structures appear in SMILES notation. This is part of a sample that, as a whole, favours compounds with a hit. Of some 79,000 tested, about 15% had one in any assay. A number with no mark means an inactive call. Active and inactive are the calls of the source. No stated cut-off is given here; in the data, active means growth inhibition above about 70%; inactive means the rest.

A short description of assay [1]: NCI Yeast Anticancer Drug Screen. Data for the rad50 strain (AID 155).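 Further: 0% = growth of vehicle-only cultures of the same strain.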 The following applies: S. cerevisiae rad50 strain growth inhibition, hits give high values. In outline:
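Relative growth inhibition (compound vs vehicle) was measured in yeast with a defined repair-gene alteration.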

Assay [2] is described as follows: NCI Yeast Anticancer Drug Screen. Data for the mec2-1 strain (AID 157). The conditions noted are these: S. cerevisiae mec2-1 strain, hits give high values. In outline:
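Each compound was tested on mec2-1 yeast, a strain altered in DNA damage repair or cell cycle control. Growth inhibition is reported relative to vehicle.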

A short description of assay [3]: NCI Yeast Anticancer Drug Screen. Data for the sgs1 mgt1 strain (AID 161).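 Further: 0% = growth of cultures given vehicle only.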 The following applies: S. cerevisiae sgs1 mgt1 strain, hits give high values. In a few lines:
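Test agents were incubated with a DNA-repair-mutant yeast strain. Growth was then read and compared against vehicle-treated controls.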

Assay [4] is described as follows: NCI Yeast Anticancer Drug Screen. Data for the cln2 rad14 strain (AID 165).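 Further: 0% = growth equal to vehicle treated cultures.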 The following applies: S. cerevisiae cln2 rad14 strain, hits give high values. In outline:
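Test compounds were added to cln2 rad14 yeast cultures; inhibition of growth was then determined by comparison with vehicle treatment.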

Assay [5] can be described thus: NCI Yeast Anticancer Drug Screen. Data for the bub3 strain (AID 167). The conditions noted are these: S. cerevisiae bub3 mutant strain, hits give high values. In outline: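 Screening used yeast with an engineered genetic alteration affecting cell cycle control. Compound-exposed cultures were compared with vehicle cultures, and reduced growth was taken as inhibition.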

Assay [6] is described as follows: NCI Yeast Anticancer Drug Screen. Data for the mlh1 rad18 strain (AID 175). The conditions noted are these: S. cerevisiae mlh1 rad18 strain growth inhibition, hits give high values. In a few lines:
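Inhibition values reflect reduced growth of mutant yeast versus vehicle-treated controls following compound exposure; the mutations affect DNA damage repair.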

Setting [7] is: at 5.0 µM (retest, dose inferred, filed as 0.5).
Setting [8] is: at 50.0 µM (retest, dose inferred, filed as 5.0).

In the case of `CC(=O)OCc1cc(=O)n(C)c2c3c4c(cc12)c(C)cc(=O)n4CO3`, the growth inhibition in assay [1] (setting [7]) is 87% (active); in assay [1] (setting [8]), 99% (active); in assay [1] (at 50.0 µM) it was 85.6% (active); in assay [2] (setting [7]), 69%; in assay [2] (setting [8]) it was 99% (active); in assay [2] (at 50.0 µM), 88.5% (active). Besides, the growth inhibition in assay [3] (setting [7]) was 83% (active); in assay [3] (setting [8]), 99% (active); in assay [3] (at 50.0 µM), 91.2% (active); in assay [4] (setting [7]), 79% (active); in assay [4] (setting [8]) it was 97% (active); in assay [4] (at 50.0 µM), 87.4% (active). The growth inhibition is 86% (active) in assay [5] (setting [7]); 97% (active) in assay [5] (setting [8]); 83.8% (active) in assay [5] (at 50.0 µM); 91% (active) in assay [6] (setting [7]); 99% (active) in assay [6] (setting [8]); 89.9% (active) in assay [6] (at 50.0 µM).
As for `CCCCCCCCC1(C(=O)OCCN(CC)CC)CCCCC1`, the growth inhibition in assay [1] (setting [7]) is 8%; in assay [1] (setting [8]), 99% (active); in assay [1] (at 50.0 µM), 99.8% (active); in assay [2] (setting [7]), 0%; in assay [2] (setting [8]) it was 100% (active); in assay [2] (at 50.0 µM) it was 99.8% (active). Also, the growth inhibition in assay [3] (setting [7]) is 36%; in assay [3] (setting [8]), 99% (active); in assay [3] (at 50.0 µM), 99.5% (active); in assay [4] (setting [7]), 13%; in assay [4] (setting [8]), 100% (active); in assay [4] (at 50.0 µM) it was 99.8% (active). Further, the growth inhibition in assay [5] (setting [7]) was 22%; in assay [5] (setting [8]), 99% (active); in assay [5] (at 50.0 µM), 99.2% (active); in assay [6] (setting [7]), 12%; in assay [6] (setting [8]) it was 98% (active); in assay [6] (at 50.0 µM) it was 99.7% (active).
On to `CCCCN(CCCC)c1ccc2c(c1)C(O)c1ccccc1-2` (stereo not given), for which the growth inhibition was 6% in assay [1] (setting [7]); 81% (active) in assay [1] (setting [8]); 76.5% (active) in assay [1] (at 50.0 µM); 2% in assay [2] (setting [7]); 74% (active) in assay [2] (setting [8]); 59.2% in assay [2] (at 50.0 µM). Besides, the growth inhibition in assay [3] (setting [7]) is 4%; in assay [3] (setting [8]), 78% (active); in assay [3] (at 50.0 µM), 88.1% (active); in assay [4] (setting [7]), 5%; in assay [4] (setting [8]), 85% (active); in assay [4] (at 50.0 µM), 74.8% (active). The growth inhibition was 0% in assay [5] (setting [7]); 77% (active) in assay [5] (setting [8]); 82% (active) in assay [5] (at 50.0 µM); 15% in assay [6] (setting [7]); 72% (active) in assay [6] (setting [8]); 85.2% (active) in assay [6] (at 50.0 µM).
In the case of `O=S(=O)(SCc1ccccc1)C(c1ccccc1)c1ccccc1`, the growth inhibition is 10% in assay [1] (setting [7]); 6% in assay [1] (setting [8]); 89.7% (active) in assay [1] (at 50.0 µM); 13% in assay [2] (setting [7]); 6% in assay [2] (setting [8]); 98.6% (active) in assay [2] (at 50.0 µM). Besides, the growth inhibition in assay [3] (setting [7]) was 13%; in assay [3] (setting [8]) it was 31%; in assay [3] (at 50.0 µM) it was 98% (active); in assay [4] (setting [7]) it was 5%; in assay [4] (setting [8]), -17%; in assay [4] (at 50.0 µM), 95.5% (active). The growth inhibition is 13% in assay [5] (setting [7]); 39% in assay [5] (setting [8]); 99.1% (active) in assay [5] (at 50.0 µM); 20% in assay [6] (setting [7]); 18% in assay [6] (setting [8]); 98% (active) in assay [6] (at 50.0 µM).
Consider `Cc1cccnc1NC(=S)Nc1ccccc1Cl`, for which the growth inhibition in assay [1] (setting [7]) was 2%; in assay [1] (setting [8]), 99% (active); in assay [1] (at 50.0 µM), 89.5% (active); in assay [2] (setting [7]), 12%; in assay [2] (setting [8]) it was 99% (active); in assay [2] (at 50.0 µM) it was 91.3% (active). Further, the growth inhibition is 28% in assay [3] (setting [7]); 99% (active) in assay [3] (setting [8]); 93.2% (active) in assay [3] (at 50.0 µM); -12% in assay [4] (setting [7]); 99% (active) in assay [4] (setting [8]); 85.8% (active) in assay [4] (at 50.0 µM). Also, the growth inhibition in assay [5] (setting [7]) was 18%; in assay [5] (setting [8]), 95% (active); in assay [5] (at 50.0 µM) it was 91.8% (active); in assay [6] (setting [7]), 28%; in assay [6] (setting [8]), 99% (active); in assay [6] (at 50.0 µM) it was 89.5% (active).
Turning to `C1CCC(CCCCc2nn[nH]n2)CC1`, the growth inhibition is 0% in assay [1] (setting [7]); 98% (active) in assay [1] (setting [8]); 99.1% (active) in assay [1] (at 50.0 µM); -30% in assay [2] (setting [7]); 97% (active) in assay [2] (setting [8]); 99.3% (active) in assay [2] (at 50.0 µM). Also, the growth inhibition is -1% in assay [3] (setting [7]); 96% (active) in assay [3] (setting [8]); 99% (active) in assay [3] (at 50.0 µM); 0% in assay [4] (setting [7]); 99% (active) in assay [4] (setting [8]); 98.3% (active) in assay [4] (at 50.0 µM). Moreover, the growth inhibition in assay [5] (setting [7]) was -6%; in assay [5] (setting [8]), 97% (active); in assay [5] (at 50.0 µM), 99.3% (active); in assay [6] (setting [7]) it was -7%; in assay [6] (setting [8]), 97% (active); in assay [6] (at 50.0 µM) it was 99% (active).
`CC(=O)/C(=C\c1ccc(Cl)cc1Cl)C(=O)CCN(C)C`: the growth inhibition in assay [1] (setting [7]) is 4%; in assay [1] (setting [8]) it was 99% (active); in assay [1] (at 50.0 µM), 97.5% (active); in assay [2] (setting [7]) it was -3%; in assay [2] (setting [8]), 99% (active); in assay [2] (at 50.0 µM) it was 99.3% (active). Moreover, the growth inhibition in assay [3] (setting [7]) is 11%; in assay [3] (setting [8]) it was 99% (active); in assay [3] (at 50.0 µM) it was 97.3% (active); in assay [4] (setting [7]), 4%; in assay [4] (setting [8]), 98% (active); in assay [4] (at 50.0 µM), 76% (active). Moreover, the growth inhibition in assay [5] (setting [7]) is -1%; in assay [5] (setting [8]), 98% (active); in assay [5] (at 50.0 µM), 98% (active); in assay [6] (setting [7]) it was 1%; in assay [6] (setting [8]), 98% (active); in assay [6] (at 50.0 µM) it was 98.8% (active).
For `COc1ccc(C2=NN(c3ccccc3)C[N+](c3ccc(C)cc3)=N2)cc1`, the growth inhibition in assay [1] (setting [7]) was 6%; in assay [1] (setting [8]), 98% (active); in assay [1] (at 50.0 µM) it was 97.5% (active); in assay [2] (setting [7]) it was -14%; in assay [2] (setting [8]), 99% (active); in assay [2] (at 50.0 µM), 98.2% (active). Also, the growth inhibition in assay [3] (setting [7]) is -3%; in assay [3] (setting [8]), 98% (active); in assay [3] (at 50.0 µM) it was 98.5% (active); in assay [4] (setting [7]), 12%; in assay [4] (setting [8]), 98% (active); in assay [4] (at 50.0 µM) it was 97.9% (active). The growth inhibition was -1% in assay [5] (setting [7]); 99% (active) in assay [5] (setting [8]); 98.2% (active) in assay [5] (at 50.0 µM); 13% in assay [6] (setting [7]); 98% (active) in assay [6] (setting [8]); 97.8% (active) in assay [6] (at 50.0 µM).
For `O=C(O)Cc1cccc2cc3c(ccc4ccccc43)cc12`, the growth inhibition in assay [1] (setting [7]) was 15%; in assay [1] (setting [8]), 34%; in assay [1] (at 50.0 µM), 47.7%; in assay [2] (setting [7]), 8%; in assay [2] (setting [8]), 32%; in assay [2] (at 50.0 µM) it was 91% (active). The growth inhibition was 11% in assay [3] (setting [7]); 47% in assay [3] (setting [8]); 10.1% in assay [3] (at 50.0 µM); -2% in assay [4] (setting [7]); 44% in assay [4] (setting [8]); 96.6% (active) in assay [4] (at 50.0 µM). In addition, the growth inhibition in assay [5] (setting [7]) is 2%; in assay [5] (setting [8]), 42%; in assay [5] (at 50.0 µM), 93.3% (active); in assay [6] (setting [7]), 8%; in assay [6] (setting [8]), 44%; in assay [6] (at 50.0 µM), 96.7% (active).
With `NC(=S)N1N=C2c3ccccc3CCC[C@H]2[C@@H]1c1ccccc1`, the growth inhibition in assay [1] (setting [7]) is 23%; in assay [1] (setting [8]) it was 34%; in assay [1] (at 50.0 µM), 73.2% (active); in assay [2] (setting [7]), 16%; in assay [2] (setting [8]), 27%; in assay [2] (at 50.0 µM), 70.1% (active). Also, the growth inhibition in assay [3] (setting [7]) is 21%; in assay [3] (setting [8]), 43%; in assay [3] (at 50.0 µM), 77.1% (active); in assay [4] (setting [7]), 12%; in assay [4] (setting [8]), 13%; in assay [4] (at 50.0 µM), 63.9%. Also, the growth inhibition is 25% in assay [5] (setting [7]); 47% in assay [5] (setting [8]); 74.2% (active) in assay [5] (at 50.0 µM); 17% in assay [6] (setting [7]); 48% in assay [6] (setting [8]); 69.5% in assay [6] (at 50.0 µM).
